Screening data: PubChem, National Center for Advancing Translational Sciences (NCATS)
JMJD2A Tudor inh – inhibitors of human JMJD2A Tudor domain; O75164; AID 504339; 390,000 compounds, 4.4% hits; Potency, µM (highest dose often 114 µM), for the others: at the highest dose activity change, negative = inhibition, actives largely listed as inhibitors; AlphaScreen JMJD2A-Tudor / H3K4me3 peptide binding; also: % is scaled to controls: 0 for no effect and ±100 for the full control effect; nearly all actives have a fitted effect of over 50% in size
GLS inhibitor – inhibitors of human glutaminase (GLS); O94925; GLS enzymatic activity, qHTS titration; Potency, µM (series often up to 45.5 µM), without a hit: at the top dose activity change, negative = inhibition, actives largely listed as inhibitors; 410,000 compounds, 0.21% hits; AID 624170; also: % is scaled to controls: 0 for no effect and ±100 for the full control effect
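hKGA; 45 mM KH2PO4 pH 8.2 + 0.02% Tween-20; cpd via pin tool; 1 mM Gln soln; GluOx/HRP/Amplex Red; RT 30 min; fluor. t0 & final.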
HP1b binding inh – inhibitors of HP1-beta chromodomain binding to methylated histone tails | P83916 | AlphaScreen HP1-beta / biotin-H3K9me3 peptide binding | Potency, µM (highest dose often 114 µM), inactives show at the highest dose activity change, negative = inhibition, usual class: inhibitors | 390,000 compounds, 0.56% hits | AID 540317; also: nearly all actives have a fitted effect of over 70% in size
Target sequence (P83916 whole entry, looked up): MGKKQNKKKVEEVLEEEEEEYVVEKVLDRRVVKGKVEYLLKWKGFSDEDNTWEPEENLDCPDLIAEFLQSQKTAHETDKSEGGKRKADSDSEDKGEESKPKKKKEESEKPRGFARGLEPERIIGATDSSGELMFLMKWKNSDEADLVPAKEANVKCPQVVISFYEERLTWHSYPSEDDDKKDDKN
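Compound inhibition of the preformed complex between 50 nM HP1-beta and 50 nM biotinylated H3K9me3 peptide was read by AlphaScreen. Buffer was PBS pH 7.4 with 0.01% Tween-20. Incubations ran 30 min at room temperature, with 10 ug/mL donor/acceptor beads.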
G9a block – G9a (human) methyltransferase inhibition | Q96KQ7 | G9a H3K9 monomethylation, AlphaScreen, 2 h | Potency, µM (highest dose often 102 µM), for inactives: at the top dose activity, negative = inhibition, most hits filed as inhibitors | 350,000 compounds, 8.8% hits; also: % is scaled to controls: 0 for no effect and ±100 for the full control effect; nearly all actives have a fitted effect of over 75% in size
Target sequence (Q96KQ7 913-1193 limits assumed): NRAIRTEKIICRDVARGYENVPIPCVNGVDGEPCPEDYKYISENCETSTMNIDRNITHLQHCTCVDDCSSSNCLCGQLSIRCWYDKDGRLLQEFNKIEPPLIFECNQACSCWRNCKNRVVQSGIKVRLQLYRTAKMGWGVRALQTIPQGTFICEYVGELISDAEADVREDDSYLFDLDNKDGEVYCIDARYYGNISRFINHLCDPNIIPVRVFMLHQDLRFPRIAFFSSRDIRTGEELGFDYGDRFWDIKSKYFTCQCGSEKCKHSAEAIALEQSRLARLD
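Quantitative HTS format: methyltransferase activity on a biotin-tagged H3K9 peptide is measured by AlphaScreen, using a rabbit anti-monomethyl-H3K9 antibody with streptavidin donor and anti-IgG acceptor beads. Final levels are 20 nM enzyme, 500 nM peptide, 20 uM SAM; 2 h RT.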
BAZ2B inh – blocks human BAZ2B; AlphaScreen BAZ2B-H3K14Ac peptide displacement; 360,000 compounds, 4.4% hits; Potency, µM (top dose mostly 114 µM), without a hit: at the top dose activity change, negative = inhibition, most hits filed as inhibitors; Q9UIF8; also: % is scaled to controls: 0 for no effect and ±100 for the full control effect; nearly all actives have a fitted effect of over 60% in size
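In this displacement format the biotinylated H3(5-23) peptide acetylated at Lys14 serves as ligand at 50 nM, with BAZ2B at 50 nM in PBS pH 7.4 containing 0.01% Tween-20. Donor and acceptor beads are 10 ug/mL final.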
Active calls of the source: *; ! = repeats disagree; [ ] = another dose, or the depositor's remark. A selection: hits, their analogues and other compounds. The true share with any hit is near 10%. Calls follow the shape of the dose curve; as a rule, active = well fitted curve in the direction sought with a large enough effect; inconclusive = small, poorly fitted or top-dose-only effect, or another doubt; inactive = no such curve, though single readings can be large; an effect the other way counts as inactive or inconclusive. Potency is read from the fitted curve at half-maximal effect.

Screening Cc1ccn2c(-c3n[nH]c(=S)n3Cc3ccccc3)c(C)nc2c1 returned JMJD2A Tudor inh 3.55µM*, GLS inhibitor 12.4%, HP1b binding inh inconclusive, G9a block 7.08µM* and BAZ2B inh -6.6%.
O=C(Nc1cccc(S(=O)(=O)N2CCCCC2)c1)c1ccccn1 was read as JMJD2A Tudor inh inconclusive, GLS inhibitor 0.0%, HP1b binding inh -2.6%, G9a block 5.62µM* and BAZ2B inh inconclusive.
CCCCCCN(CCCCCC)C(=O)Cc1c(-c2ccc(Cl)cc2)[nH]c2ccc(Cl)cc12 was read as G9a block 26.8%[59 µM].
`COc1cc(C(CCN2CCCCC2)c2c(OC)cc(OC)c3c2OC(=O)CC3c2ccc(N(C)C)cc2)cc(OC)c1OC` (stereo unspecified) gave JMJD2A Tudor inh 39.8µM* and HP1b binding inh inconclusive.
`Cc1ccc(-c2nc(-c3cccnc3)sc2CC(=O)O)cc1` gave JMJD2A Tudor inh -5.1%, GLS inhibitor -1.5%, HP1b binding inh 24.5%, G9a block inconclusive and BAZ2B inh -15.6%.
Screening Cc1nn(C(=O)c2ccc(Cl)cc2)c(C)c1S(=O)(=O)N1CCOCC1 returned JMJD2A Tudor inh -18.2%, GLS inhibitor 14.9%, HP1b binding inh 35.6%[57 µM], G9a block -43.7%[59 µM] and BAZ2B inh -6.6%.
O=C(NCc1n[nH]c(=S)n1-c1ccc(Cl)c(Cl)c1)c1cccs1 was read as JMJD2A Tudor inh -14.4%, GLS inhibitor -3.4%, HP1b binding inh 19.4%, G9a block inconclusive and BAZ2B inh inconclusive.
O=c1c(-c2ccccc2)c(-c2ccccc2)oc2cc(O)cc(O)c12 was read as JMJD2A Tudor inh inconclusive, GLS inhibitor -4.0%, HP1b binding inh -17.9%, G9a block 41.0%[0.501 µM] and BAZ2B inh 70.8µM*.
Screening COc1ccccc1/C=C\C(=O)NCC(=O)N/N=C(/C)c1cccc([N+](=O)[O-])c1 returned JMJD2A Tudor inh -7.0%, GLS inhibitor -18.6%, HP1b binding inh 52.9%, G9a block 79.4µM* and BAZ2B inh 3.5%.
Screening CCOc1ccc2cc(C#N)c(SCC(=O)N3CCOCC3)nc2c1 returned JMJD2A Tudor inh -18.0%, GLS inhibitor 9.2%, HP1b binding inh 19.2%, G9a block 50.1µM* and BAZ2B inh 9.7%.
Screening COc1cc(-c2nnc(NC(=O)c3ccco3)o2)cc(OC)c1OC returned JMJD2A Tudor inh inconclusive, GLS inhibitor 2.8%, HP1b binding inh 19.2%, G9a block inconclusive and BAZ2B inh 79.4µM*.
For COc1ccc2cc(-c3[nH]ncc3CN3CCCC3c3nonc3C)ccc2c1 (stereo unspecified) the results were JMJD2A Tudor inh 79.4µM*, GLS inhibitor 12.9%, HP1b binding inh 12.8%, G9a block -33.4% and BAZ2B inh inconclusive.
For COCCNC(=S)N=Nc1c(O)[nH]c2ccc([N+](=O)[O-])cc12 the results were JMJD2A Tudor inh 25.1µM*, GLS inhibitor 9.3%, HP1b binding inh 14.5% and BAZ2B inh -3.9%.
Screening Cc1cc(C)cc(S(=O)(=O)c2cnc3ccccc3n2)c1 returned JMJD2A Tudor inh 11.2µM*, GLS inhibitor inconclusive, HP1b binding inh inconclusive, G9a block 29.3% and BAZ2B inh 20.1%.
For Cn1cc([N+](=O)[O-])c(C(=O)Nc2ccc(-c3nc4ccccc4[nH]3)cc2)n1 the results were JMJD2A Tudor inh 56.2µM*, GLS inhibitor 28.3%, HP1b binding inh 12.1%, G9a block -8.6%[59 µM] and BAZ2B inh inconclusive.
Screening CC(C)(C)c1ccc(-c2nc(SCCCOc3ccccc3)n3[nH]c(=O)cc3n2)cc1 returned JMJD2A Tudor inh 50.1µM*, GLS inhibitor -19.1%, HP1b binding inh -21.0%, G9a block 5.0%[59 µM] and BAZ2B inh 50.1µM*.
Cc1ccc(-c2csc(=S)[nH]2)cc1 was read as JMJD2A Tudor inh -33.9%, GLS inhibitor -27.7%, HP1b binding inh 4.4%, G9a block 12.6µM* and BAZ2B inh inconclusive.
`O=C(CNc1cc(S(=O)(=O)N2CCOCC2)ccc1N1CCCC1)Nc1ccc(Cl)cc1` gave JMJD2A Tudor inh inconclusive, GLS inhibitor 11.1% and HP1b binding inh 0.2%.
`Cc1ccc(C2C(C(=O)c3cccs3)=C(O)C(=O)N2CCN2CCOCC2)o1` (stereo unspecified) gave JMJD2A Tudor inh inconclusive, GLS inhibitor 8.4%, HP1b binding inh 36.5%, G9a block inconclusive and BAZ2B inh 63.3%.
`Cc1cc(C)n(CC(=O)NC2CCCCC2C)c(=O)c1C#N` (stereo unspecified) gave JMJD2A Tudor inh -14.1%, GLS inhibitor 8.3%, HP1b binding inh 22.8%, G9a block -1.8% and BAZ2B inh 10.0%.
Cc1nc2ccc(NC(=O)c3cccc(C(F)(F)F)c3)cc2o1 was read as JMJD2A Tudor inh -8.7%, GLS inhibitor -8.3%, HP1b binding inh 20.9%, G9a block -28.4%[59 µM] and BAZ2B inh 1.8%.
For O=C(NNC(=O)c1ccco1)c1csc(N2CCOCC2)n1 the results were JMJD2A Tudor inh -0.7%, GLS inhibitor -3.9%, HP1b binding inh 36.9%, G9a block 7.08µM* and BAZ2B inh inconclusive.
`CCOc1cc(CNc2ccc3c(c2)OCCO3)cc(Br)c1OC` gave JMJD2A Tudor inh 39.8µM*, GLS inhibitor -2.8%, HP1b binding inh -69.1%, G9a block 3.98µM* and BAZ2B inh 22.4µM*.
CC(=O)Nc1ccc(SCCCC(=O)c2ccccc2)cc1 was read as JMJD2A Tudor inh -18.7%, GLS inhibitor 2.7%, HP1b binding inh 24.5%, G9a block 44.7µM* and BAZ2B inh -20.3%.
CN(C)CCC=C1c2ccccc2C(C)(C)c2ccccc21 was read as GLS inhibitor 1.2% and G9a block inconclusive.
For CCOc1[nH]n(-c2ccccc2)c(=O)c1C=Nc1ccc(C(=O)OC)cc1 the results were JMJD2A Tudor inh -19.7%, GLS inhibitor -5.1%, HP1b binding inh 40.9%, G9a block inconclusive and BAZ2B inh -30.3%.
Screening Cc1ncc(CO)c(/C=N/NC(=O)c2cc3c(s2)CCCC3)c1O returned JMJD2A Tudor inh 56.2µM*, GLS inhibitor 0.1%, HP1b binding inh 15.3%, G9a block 11.2%[12.7 µM] and BAZ2B inh 50.1µM*.
Cc1ccc2nc(C)cc(Nc3ccc4c(c3)OCCO4)c2c1 was read as JMJD2A Tudor inh -19.2%, GLS inhibitor 16.6%, HP1b binding inh 8.5%, G9a block 44.7µM* and BAZ2B inh 6.7%.
Screening C=C1CCc2c([nH]c3ccc(OCC(C)C)cc23)C1=O returned JMJD2A Tudor inh -17.3%, GLS inhibitor 0.6%, HP1b binding inh 23.1%, G9a block 16.3% and BAZ2B inh 4.4%.
`COc1ccccc1NC(=O)c1cc2c([nH]c1=O)CC(C)(C)CC2=O` gave JMJD2A Tudor inh -12.6%, GLS inhibitor -3.5%, HP1b binding inh 10.5%, G9a block 8.8%[59 µM] and BAZ2B inh 3.5%.
For Cc1ccc2c(nc3s/c(=C\c4ccc(-c5ccccc5C(=O)O)o4)c(=O)n32)c1C the results were JMJD2A Tudor inh inconclusive, GLS inhibitor inconclusive, HP1b binding inh -18.2%, G9a block 17.8µM* and BAZ2B inh 56.2µM*.
